# Screening results (PubChem BioAssay)
# Most compounds without a hit are left out; they make up all but 1.2% or so of the library.
# USP1 inh: Inhibitors of USP1/UAF1: Primary Screen; recombinant USP1/UAF1, Ub-Rhodamine cleavage fluorescence; Ubiquitin carboxyl-terminal hydrolase 1 (Homo sapiens), O94782; actives 0.23% (n = 390,000); Potency, µM (highest dose often 57.1 µM), usual class: inhibitors; note: nearly all actives have a fitted effect of over 60% in size
#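 In this screen, compounds sit with the deubiquitinase complex (1nM) for 15 min at room temperature before Ub-Rho is added at 150nM final. Fluorescence rise is then followed for 6 reads every 60 seconds.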
# VDR inh: Inhibitors of the vitamin D receptor (VDR): qHTS; Vitamin D3 receptor (Homo sapiens), P11473; VDR-SRC2-3 peptide fluorescence polarization, 2 h; Potency, µM, usual class: inhibitors; actives 0.93% (n = 400,000)
# Target sequence (P11473 whole entry, looked up): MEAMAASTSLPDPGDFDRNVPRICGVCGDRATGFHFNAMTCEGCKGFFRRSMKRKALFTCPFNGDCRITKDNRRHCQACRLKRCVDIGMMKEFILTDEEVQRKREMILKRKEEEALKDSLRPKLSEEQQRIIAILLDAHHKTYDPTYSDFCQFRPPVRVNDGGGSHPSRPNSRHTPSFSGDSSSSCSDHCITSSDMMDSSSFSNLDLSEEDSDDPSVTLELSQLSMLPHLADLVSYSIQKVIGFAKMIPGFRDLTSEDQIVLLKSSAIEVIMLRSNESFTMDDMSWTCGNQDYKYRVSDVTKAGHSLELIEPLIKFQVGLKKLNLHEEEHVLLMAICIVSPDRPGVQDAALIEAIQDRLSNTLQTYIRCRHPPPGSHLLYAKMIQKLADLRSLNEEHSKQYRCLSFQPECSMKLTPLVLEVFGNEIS
#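 Two reagent solutions held at 4 deg C in the dark were dispensed, compounds pinned at 23 nl, and the mixture incubated 2 h at room temperature. Read-out: fluorescence polarization of VDR–SRC2-3 peptide binding.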
# EPAC2 antag: qHTS for Antagonist of cAMP-regulated guanine nucleotide exchange factor 2 (EPAC2): primary screen. Rap guanine nucleotide exchange factor 4 (Homo sapiens), Q8WZA2. EPAC2 GEF exchange of Rap1B-BODIPY-GDP, fluorescence. Potency, µM (doses to about 114 µM), actives largely listed as inhibitors. actives 0.18% (n = 360,000); note: nearly all actives have a fitted effect of over 45% in size
# EPAC2 ag: qHTS for Agonist of cAMP-regulated guanine nucleotide exchange factor 4 (EPAC2): primary screen. actives 0.079% (n = 360,000). AID 720711, 2013. Potency, µM (series often up to 154 µM), hits mostly activators. EPAC2 activation, biochemical qHTS; response scale: 100% = 6.5 mM cAMP response; note: nearly all actives have a fitted effect of over 50% in size
#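 EPAC2 (100 nM) mixed with Rap1B loaded with BODIPY-GDP (250 nM) plus 50 uM unlabeled GDP; compounds pinned in, 5 min RT, then read every 5 min for 30 min (ex 480, em 540 nm). Normalized to cAMP control.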
# EPAC1 agonist: qHTS for Agonist of cAMP-regulated guanine nucleotide exchange factor 3 (EPAC1): primary screen; Rap guanine nucleotide exchange factor 3 (Homo sapiens), O95398; EPAC1 agonist qHTS, biochemical assay; response scale: 100% = response to 6.5 mM cAMP; Potency, µM (series often up to 154 µM), hits mostly activators; actives 0.073% (n = 360,000); AID 720707, 2013; note: nearly all actives have a fitted effect of over 60% in size
#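 EPAC1 100 nM, Rap1B–BODIPY-GDP 250 nM, unlabeled GDP 50 uM; compound titration; 5 min RT; kinetic read ex480/em540 at 5-min intervals ×30 min; data normalized to 6.5 mM cAMP agonist control.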
# EPAC1 antag: qHTS for Antagonist of cAMP-regulated guanine nucleotide exchange factor 3 (EPAC1): primary screen | actives 0.14% (n = 360,000) | Potency, µM (highest dose often 115 µM), most hits filed as inhibitors | EPAC1 GEF assay, Rap1b-BODIPY-GDP exchange fluorescence | Rap guanine nucleotide exchange factor 3 (Homo sapiens), O95398 | AID 720709, 2013; note: nearly all actives have a fitted effect of over 50% in size
# A number is an active result; 0 = inactive; ? = inconclusive; - = no result given; ! = repeats disagree. Calls come from the whole dose curve; as a rule, active = well fitted curve in the direction sought with a large enough effect; inconclusive = small, poorly fitted or top-dose-only effect, or another doubt; inactive = no such curve, though single readings can be large; an effect the other way counts as inactive or inconclusive.
SMILES,USP1 inh,VDR inh,EPAC2 antag,EPAC2 ag,EPAC1 agonist,EPAC1 antag
O=C1CCC[C@H]2[C@H]3CCCN4CCCC(=CN12)[C@@H]34,-,0,-,-,-,-
COc1cccc(-n2c(O)c(C=Nc3c(C)n(C)n(-c4ccccc4)c3=O)c(=O)[nH]c2=O)c1,0,0,0,0,0,0
CC[C@H](C)[C@H](NC(=O)CN)C(=O)N[C@@H](CC(C)C)C(=O)NCC(=O)N[C@@H](Cc1ccccc1)C(=O)N[C@H](C(=O)N[C@@H](Cc1ccccc1)C(=O)N[C@H](C(=O)N[C@@H](CC(C)C)C(=O)O)[C@@H](C)O)C(C)C,-,0,-,-,-,-
COC(=O)C[C@@](O)(CCC(C)(C)O)C(=O)O[C@@H]1C(OC)=C[C@]23CCCN2CCc2cc4c(cc2[C@@H]13)OCO4,-,0,-,-,-,-
Cn1ncnc2c(=O)n(C)c(=O)nc1-2,0.0316µM,0,0,?,0,?
CC12C=CC(=O)C=C1CCC1C2=CCC2(C)C1CC[C@@H]2C(=O)CN1CCN(c2cc(N3CCCC3)nc(N3CCCC3)n2)CC1 (stereo not given in full),-,3.2µM,-,-,-,-
COC1C(OC(=O)c2ccc(C)[nH]2)C(O)C(Oc2ccc3c(O)c(NC(=O)c4ccc(O)c(CC=C(C)C)c4)c(=O)oc3c2Cl)OC1(C)C (stereo not given),0,0,0,0,0,39.8µM
Cc1cccc(N2C(=O)NC(=O)/C(=C/c3cc4c(cc3[N+](=O)[O-])OCO4)C2=O)c1,0,?,0,0,0,0
COP(=S)(OC)Oc1ccc([N+](=O)[O-])cc1,-,16µM,-,-,-,-
CC(O)C(C)OC(=O)[C@@H]1C[C@@H]2c3cccc4c3c(cn4C(C)C)C[C@H]2N(C)C1 (stereo not given in full),-,0,-,-,-,-
COc1ccc(N=Cc2c(O)n(Cc3ccccc3)c(=S)[nH]c2=O)c(OC)c1,0,0,0,100µM,0,0
CCCCCCCCCCCCCCOS(=O)(=O)O,-,28µM,-,-,-,-
CC(=O)[C@H]1CCC2C3CC[C@H]4C[C@@H](O)CC[C@]4(C)C3CC[C@@]21C (stereo not given in full),?,0,0,0,0,0
CCN1C[C@]2(COC(=O)c3ccccc3N3C(=O)C[C@H](C)C3=O)CC[C@H](OC)[C@@]34[C@@H]5C[C@H]6[C@H](OC)[C@H]5[C@](O)(C[C@@H]6OC)[C@@](O)([C@@H](OC)[C@@H]23)[C@@H]14,-,0,-,-,-,-
CCOP1(=S)Oc2cc3c(cc2C(C(=O)OC)(C(F)(F)F)O1)OCO3 (stereo not given),0,79µM,0,0,0,0
CCCCn1c(O)c(C(=O)/C=C/c2c[nH]c3ccccc23)c(=O)[nH]c1=O,25µM,0,0,0,0,0
O=C(O)CCC(CP(=O)(O)O)C(=O)O (stereo not given),-,0,-,-,-,-
C[C@H]1[C@@H](O)[C@@H](C)/C=C\C=CCC\C=C/C=C\C=C/C=C[C@@H](O[C@H]2O[C@@H](C)[C@@H](O)[C@@H](N)[C@@H]2O)C[C@@H]2O[C@@](O)(C[C@@H](O)[C@H]2C(=O)O)C[C@@H](O)[C@@H](O)CC[C@@H](O)C[C@@H](O)C[C@@H](O)CC(=O)O[C@H]1C,-,0,-,-,-,-
CCCC[C@@H](C)[C@@H](OC(=O)C[C@@H](CC(=O)O)C(=O)O)[C@H](C[C@@H](C)C[C@H](O)CCCC[C@@H](O)C[C@H](O)[C@H](C)N)OC(=O)C[C@H](CC(=O)O)C(=O)O,-,0,-,-,-,-
O=c1[nH]c(=S)n(-c2ccccc2F)c(O)c1C=Nc1ccc(N2CCOCC2)cc1,25µM,0,0,?,56µM,0
O=C(O)c1c(C(=O)O)c(-c2ccc(Br)cc2)n2c1CSC2,0,?,0,0,0,0
C=CCN1C(=O)NC(=O)/C(=C/c2ccc(N(C)C)c(Br)c2)C1=O,0,79.4µM,0,0,0,0
CC[C@@]1(O)C(=O)OCc2c1cc1n(c2=O)-c2cc3ccccc3nc2C1,-,0,-,-,-,-
CCn1c(N)c(C(=O)NC)sc1=S,0,25.1µM,0,0,0,0
COc1ccc(Cn2c(O)c(C=Nc3c(C)n(C)n(-c4ccccc4)c3=O)c(=O)[nH]c2=O)cc1,0,0,0,0,0,0
SMILES,USP1 inh,VDR inh,EPAC2 antag,EPAC2 ag,EPAC1 agonist,EPAC1 antag
CCCCC/C=C\C/C=C\C/C=C\C/C=C\CCCC(=O)N[C@H](C)CO,-,35.5µM!,-,-,-,-
CCCCCCCCOC(=O)c1ccccc1C(=O)OCCCCCCCC,-,0,-,-,-,-
CCN1C[C@]2(C)CC[C@H](OC)[C@@]34[C@H]1C1(OCO[C@@]15C[C@H](OC)C1C[C@]3(O)C5[C@H]1OC)[C@@H](O)[C@H]24,-,0,-,-,-,-
O=c1[nH]c(=S)n(-c2ccc(F)cc2)c(O)c1/C=N/N1CCOCC1,0,0,0,0,0,0
CC(=O)[C@@H]1CC[C@H]2[C@@H]3CC[C@@H]4CC(=O)CC[C@]4(C)[C@H]3CC[C@]12C,-,50.1µM,-,-,-,-
COc1ccc(N2C(=O)NC(=O)/C(=C\c3ccccc3[N+](=O)[O-])C2=O)cc1,0,50.1µM,0,0,0,0
CON(C)C(=O)Nc1ccc(Br)cc1,-,0,-,-,-,-
COc1ccc2nc(/N=C/c3c(O)n(-c4cccc(Cl)c4)c(=O)[nH]c3=O)sc2c1,0,50.1µM,0,0,0,0
CCN(CC)/[N+]([O-])=N/O,-,0,-,-,-,-
[O-]/[N+](=C/c1cccnc1)c1ccc(Br)cc1,0,45µM,0,0,0,0
Cc1cccc(-n2c(O)c(/C=C/C=Nc3ccccc3)c(=O)[nH]c2=O)c1,?,0,0,0,100µM,0
N[C@@H](Cn1cc(I)c(=O)[nH]c1=O)C(=O)O,-,0,-,-,-,-
Cc1ccccc1-n1c(O)c(/C=C2/C(c3ccccc3)=Nc3ccccc32)c(=O)[nH]c1=O,0,89.1µM,0,0,0,?
c1ccc(SSc2ccccc2)cc1,0,32µM,0,0,0,0
CC/C=C\C/C=C\C/C=C\C/C=C\C/C=C\CCCC(=O)NCC(=O)O,-,0,-,-,-,-
COP(=S)(OC)Oc1ccc(Sc2ccc(OP(=S)(OC)OC)cc2)cc1,0,50µM,0,0,0,0
O=C(Nc1ccc(Br)cc1)c1cc(Br)cc(Br)c1O,-,56.2µM,-,-,-,-
